Source: PubChem BioAssay
Lassa entry inh: inhibitors of Lassa virus binding or cell entry; Lassa virus pseudotype entry inhibition, cell reporter; Potency, µM (highest dose often 37.9 µM), actives largely listed as inhibitors; 300,000 tested, 1.2% active; calls by dose curve; tested in HEK293 cells; further: nearly all actives have a fitted effect of over 50% in size
FMDV antiviral: foot and mouth disease virus antiviral activity; FMDV antiviral cell-based qHTS; Potency, µM (series often up to 57.9 µM), most hits filed as inhibitors; 410,000 tested, 1.2% active; AID 1159524; calls by dose curve; tested in HEK293T cells; further: read-out not given here; nearly all actives have a fitted effect of over 45% in size
HCMV inh: blocks human cytomegalovirus replication; HFF cells, HCMV-luciferase reporter, 72 h; stronger effect = lower value; activity change, negative = inhibition, % at 57.5 µM; 410,000 tested, 4.5% active; in the data active means activity change below about -60%; inconclusive means no clear call, values can overlap the other calls; inactive means above about -39%
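Inhibition of viral replication was scored as loss of reporter luminescence in HFFs infected with HCMV-luciferase (MOI 1 PFU/cell) for 72 h; compounds tested at 2 doses, normalized to buffer and Salinomycin controls.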
HCV inh: HCV inhibition; Potency, µM (series often up to 41.8 µM), usual class: inhibitors; AID 651820; 340,000 tested, 3.4% active; Huh7.5.1 HCVcc-Cre infection, luciferase reporter, 44 h; active means well fitted inhibition curve with a large enough effect; inconclusive means small, poorly fitted or top-dose-only effect, or another doubt; inactive means no such curve, though single readings can be large or run the other way
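Antiviral activity was scored by luciferase reporter output from cells infected with HCVcc-Cre (~0.5 moi) in presence of compound, 44 h infection period, cells seeded 1,000/well 4 h prior.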
Marburg entry inh: Marburg virus entry inhibition | Marburg virus pseudotyped entry inhibition, cell reporter | Potency, µM (titrated, usually from 37.8 µM), usual class: inhibitors | 300,000 tested, 1.8% active | AID 540276; calls by dose curve; tested in HEK293 cells
Of the large screens only hits and unclear results are named; the others gave an inactive call; ! = a repeat was not active. In the library only some 7.9% were active in any assay of this set; here they are far more common.

CCS(=O)c1ccccc1C(=O)OCC(=O)N1CCC(c2ccccc2)=N1 (stereo not given)	none (no result: Lassa entry inh, Marburg entry inh)
Cc1cc(C(=O)N/N=C/c2ccc([N+](=O)[O-])s2)n[nH]1	Lassa entry inh inconclusive, HCMV inh -90.9, HCV inh 10µM, Marburg entry inh inconclusive
CCn1c(C)cc(/C=C2/SC(=O)N(C(C)C(=O)OC)C2=O)c1C (stereo not given)	Lassa entry inh inconclusive, HCV inh inconclusive, Marburg entry inh inconclusive
CCCCN(C=O)c1c(CC)nc2c(OCc3ccc(S(C)(=O)=O)cc3)cccn12	FMDV antiviral inconclusive (no result: Lassa entry inh, HCV inh, Marburg entry inh)
Cc1c(C(=O)N2CCN(C(c3ccccc3)c3ccccc3)CC2)oc2ccccc12	FMDV antiviral inconclusive, HCV inh inconclusive (no result: Lassa entry inh, Marburg entry inh)
C/C(CC(C)(C)C1CCCCC1)=N\NC(N)=S	Lassa entry inh 16µM, HCMV inh -88, HCV inh 2.8µM, Marburg entry inh inconclusive (no result: FMDV antiviral)
c1ccc(OCCCc2nc(-c3ccccn3)no2)cc1	HCMV inh -106
COc1ccc(CC(=O)NC2CC(=O)N(c3cccc(F)c3)C2)cc1OC (stereo not given)	Lassa entry inh inconclusive (no result: HCV inh, Marburg entry inh)
CCC(=O)Nc1nc2ccccc2n1CCN1CCOCC1	Lassa entry inh inconclusive
CCOC(=O)N1CCN([C@@H]2OC(=O)c3ccccc32)CC1	none (no result: Lassa entry inh, FMDV antiviral, HCMV inh, HCV inh)
O=C(C1=C(O)CCCC1)N1CCOCC1	none (no result: Lassa entry inh, FMDV antiviral, HCMV inh, HCV inh)
Cn1nnnc1Sc1ncnc2scc(-c3ccccc3Br)c12	FMDV antiviral inconclusive, HCMV inh -93 (no result: Lassa entry inh, HCV inh, Marburg entry inh)
Cc1ccccc1CNC(=O)c1ccc(-n2c(C)cc3c2CCCC3)cc1	Lassa entry inh inconclusive (no result: HCV inh, Marburg entry inh)
CCc1cc2c(=O)n(Cc3ccco3)c(SCC(=O)NCC3CCCO3)nc2s1 (stereo not given)	Lassa entry inh inconclusive, FMDV antiviral 25µM, HCMV inh inconclusive, HCV inh 10µM, Marburg entry inh inconclusive
O=C(Nc1ccc(-c2nnn(CC(=O)N3CCN(C(=O)c4ccco4)CC3)n2)cc1)c1ccc(F)cc1	HCV inh 10µM (no result: Lassa entry inh, Marburg entry inh)
CCCC(c1nnnn1CS(=O)(=O)c1ccc(C)cc1)N1CCN(c2ccccc2)CC1 (stereo not given)	Lassa entry inh 11µM, HCV inh inconclusive, Marburg entry inh inconclusive
O=C(NCC1(N2CCOCC2)CCCC1)c1cnn(-c2nccc(-c3cccs3)n2)c1C1CC1	none (no result: Lassa entry inh, HCMV inh, HCV inh, Marburg entry inh)
COc1cc(-c2nc(SCC(=O)Nc3ccc(C)cc3)c(-c3ccc(F)cc3)[nH]2)cc(OC)c1OC	Lassa entry inh inconclusive, HCMV inh -61.2, Marburg entry inh inconclusive (no result: HCV inh)
CCCCS(=O)(=O)C(=C1Nc2ccccc2N1)S(=O)(=O)CCCC	none
COc1ccc(C(CC(=O)N2CCCC2)c2c(OC)cc(OC)c3c(-c4ccccc4)cc(=O)oc23)cc1 (stereo not given)	HCV inh inconclusive (no result: Lassa entry inh, Marburg entry inh)
CCCCNC(=S)Nc1ccc(OC)nc1	none (no result: Lassa entry inh, Marburg entry inh)
CC(C)Oc1cccc(C(=O)C2CCCN(Cc3cccn3-c3ccccn3)C2)c1 (stereo not given)	Lassa entry inh 11.2µM, HCMV inh -71.0, Marburg entry inh inconclusive
Cc1c(C(=O)NCc2ccc3c(c2)OCO3)oc2ccc(S(=O)(=O)N3CCCCCC3)cc12	FMDV antiviral inconclusive, HCV inh inconclusive, Marburg entry inh 13µM
CN1CCN(CC/C=C2/c3ccccc3Sc3ccc(S(=O)(=O)N(C)C)cc32)CC1	HCV inh inconclusive, Marburg entry inh 4µM! (no result: Lassa entry inh)
CCCCOC(OCCCC)C(O)CSc1ccc2ccccc2c1 (stereo not given)	none (no result: Lassa entry inh, FMDV antiviral, HCMV inh, HCV inh)
Cn1nnnc1SCc1nc2scc(-c3ccccc3)c2c(=O)[nH]1	FMDV antiviral inconclusive (no result: Lassa entry inh, Marburg entry inh)
CCn1c(NCc2cc(Cl)ccc2O)nc2ccccc21	HCV inh 31.6µM (no result: Lassa entry inh, Marburg entry inh)
CCCn1c(Nc2nc3ccccc3n2C)nc2ccccc21	FMDV antiviral inconclusive, HCMV inh -99.8, HCV inh inconclusive, Marburg entry inh inconclusive
CC(=O)c1ccc(N2CCC(c3cc(-c4ccc(Cl)cc4Cl)n[nH]3)CC2)c([N+](=O)[O-])c1	Lassa entry inh inconclusive, FMDV antiviral 20µM, HCMV inh -60, HCV inh 11µM, Marburg entry inh inconclusive
C#CC[N+]1(CC#Cc2ccccc2)CCCCC1	none
CCOC(=O)CSC1=C(C#N)[C@H](c2ccc3c(c2)OCO3)CC(=O)N1	Marburg entry inh 15.8µM (no result: Lassa entry inh, FMDV antiviral, HCMV inh, HCV inh)
CCn1c(NC(=O)c2ccc(COc3ccc(C)cc3[N+](=O)[O-])o2)nc2ccccc21	HCMV inh -62.7, Marburg entry inh inconclusive
Cc1ccccc1N=Nc1c(C)[nH]n(-c2ccccc2)c1=O	none (no result: HCMV inh)
Cc1ccc(CNC(=O)c2cc(=O)c3cc(C)c(C)cc3o2)cc1	Lassa entry inh inconclusive (no result: HCV inh)
COc1ccc(C(=O)NCCCc2ccccc2)cc1OC	Lassa entry inh inconclusive
COC(=O)C1=C[C@@H](C(=O)OC)[C@@H]2C3=C(C(=O)[C@@]2(C)NC(=O)c2ccccc2)[C@H](c2ccccc2)[C@@H]2C(=O)NC(=O)[C@@H]2[C@@H]3C1	none (no result: Lassa entry inh, Marburg entry inh)
O=C(Nc1ccc(Cl)cc1)Nc1nnc(-c2ccncc2)s1	Lassa entry inh 3.98µM, FMDV antiviral inconclusive, HCMV inh -66.7, HCV inh inconclusive, Marburg entry inh inconclusive
CCOC(=O)CSc1nc2cc(S(=O)(=O)N3CCOCC3)ccc2n1CC	none
O=C(Nc1nc2ccccc2[nH]1)c1ccc(Cl)c(S(=O)(=O)N2CCCC2)c1	Lassa entry inh inconclusive, FMDV antiviral inconclusive, HCV inh 22µM, Marburg entry inh inconclusive (no result: HCMV inh)
CC(=NNC(=S)N1CC2CCC(CC2)C1)c1nccs1	Lassa entry inh inconclusive, HCMV inh -63, HCV inh inconclusive, Marburg entry inh inconclusive
COc1ccc(C(CC(=O)N2CCCC(C)C2)c2c(OC)cc(OC)c3ccc(=O)oc23)cc1 (stereo not given)	HCV inh 11µM (no result: Lassa entry inh, Marburg entry inh)
COc1ccc(CCn2c(N)c(C(=O)NCc3ccco3)c3nc4ccccc4nc32)cc1	Lassa entry inh inconclusive, HCMV inh -75, HCV inh inconclusive, Marburg entry inh inconclusive
S=C(NCc1ccco1)N/N=C/c1ccncc1	none
Cc1cnc(-n2ncc(C(=O)NCC3COCCO3)c2C2CC2)nc1-c1cccs1 (stereo not given)	none (no result: Lassa entry inh, HCMV inh, HCV inh, Marburg entry inh)
O=c1c2c3c(sc2n(CCN2CCCCC2)c(=O)n1Cc1ccco1)CCCCC3	HCV inh inconclusive, Marburg entry inh 16µM
COc1cc(-c2ccc3ncc(-c4cccc(C(F)(F)F)c4)n3n2)cc(OC)c1OC	HCMV inh -95 (no result: Lassa entry inh, FMDV antiviral, HCV inh, Marburg entry inh)
O=C1/C(=C\c2ccc(O)cc2)SC(=S)N1Cc1ccccc1	Lassa entry inh inconclusive, Marburg entry inh inconclusive
